Assay outcomes as filed in PubChem BioAssay.
HCMV inh: blocks human cytomegalovirus replication | HFF cells, HCMV-luciferase reporter, 72 h; hits give low values | hit rate 4.5% among 410,000 | activity change, negative = inhibition, % at 57.5 µM; in the data active = activity change below about -60%; inconclusive = no clear call, values can overlap the other calls; inactive = above about -39%
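Screen run at 2 compound doses on HFFs infected with reporter HCMV, MOI 1 PFU/cell. Luciferase activity from cell lysates at 72 h post infection gave inhibition relative to buffer-only and Salinomycin wells.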
HCV inh: HCV inhibition; Huh7.5.1 HCVcc-Cre infection, luciferase reporter, 44 h; Potency, µM (series often up to 41.8 µM), actives largely listed as inhibitors; hit rate 3.4% among 340,000; active = well fitted inhibition curve with a large enough effect; inconclusive = small, poorly fitted or top-dose-only effect, or another doubt; inactive = no such curve, though single readings can be large or run the other way
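Reporter virus HCVcc-Cre (~0.5 moi) infects cells exposed to compound; seeding density 1,000 cells/well with 4 h settling beforehand. Luminescence, 15 sec read, taken 44 h post-infection following a 15 min RT substrate incubation.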
VACV Venus inh: vaccinia inhibition (Venus reporter); Vaccinia virus Venus reporter expression, fluorescence; Potency, µM (titrated, usually from 36.5 µM), usual class: inhibitors; hit rate 0.46% among 330,000; calls by dose curve; tested in A549 cells; note: nearly all actives have a fitted effect of over 30% in size
Vaccinia mCherry: vaccinia inhibition (mCherry reporter); Vaccinia virus mCherry reporter infection, fluorescence; Potency, µM (titrated, usually from 36.5 µM), actives largely listed as inhibitors; hit rate 0.63% among 310,000; AID 720579; calls by dose curve; tested in A549 cells; note: nearly all actives have a fitted effect of over 35% in size
FMDV inh: foot and mouth disease virus antiviral activity; hit rate 1.2% among 410,000; AID 1159524; FMDV antiviral cell-based qHTS; Potency, µM (doses to about 57.9 µM), most hits filed as inhibitors; calls by dose curve; tested in HEK293T cells; note: read-out not given here; nearly all actives have a fitted effect of over 45% in size
Large screens that a line does not name were inactive. In the library only some 7.3% were active in any assay of this set; here they are far more common.

CCCc1c(-c2ccc(Cl)cc2)ncn1CCc1ccccc1OC	HCMV inh -61, FMDV inh 28µM (no result: HCV inh)
COc1cc2c(cc1NC(=O)CSc1nc3cc(Cl)ccc3s1)oc1ccccc12	none
COc1ccc(NC(=O)c2ccc3c(c2)OCO3)cc1Cl	none
COc1ccccc1N1CCN(c2ncnc3c2cnn3-c2ccc(C)cc2)CC1	HCMV inh inconclusive, FMDV inh inconclusive (no result: HCV inh)
Cc1cc(Cl)ccc1OCC(=O)Nc1cccc(S(=O)(=O)N2CCCC2)c1	HCMV inh inconclusive, HCV inh 7.9µM (no result: VACV Venus inh, Vaccinia mCherry)
Cc1cc(Cl)c(S(=O)(=O)NC(C(=O)O)C(C)C)cc1OCC(=O)NC1CCCCC1 (stereo unspecified)	none (no result: VACV Venus inh, Vaccinia mCherry)
Cc1ccc(C2=NC3(CCCC3)N=C2SCC(=O)Nc2ccc3c(c2)OCCO3)cc1	HCV inh inconclusive
O=C1CN(C(=O)COC(=O)c2ccc(Br)o2)c2ccccc2N1	HCMV inh -102 (no result: VACV Venus inh, Vaccinia mCherry)
CC1(C(=O)Nc2ccccc2)CCN1C(=O)Cc1ccc(-c2ccccc2)cc1 (stereo unspecified)	HCMV inh -74, FMDV inh inconclusive (no result: HCV inh)
Cc1ccc(C[n+]2ccccc2)cc1	HCV inh 4.5µM
CCOC(=O)C1=C(COC(=O)Cc2ccc(Cl)cc2)NC(=O)NC1C (stereo unspecified)	HCMV inh -73 (no result: VACV Venus inh, Vaccinia mCherry)
COc1cc(NC(=O)CSc2ncnc3c2cnn3Cc2ccccc2)cc(OC)c1	HCV inh inconclusive (no result: VACV Venus inh, Vaccinia mCherry)
O=C(O)c1ccc(N/N=C/c2ccc(-c3ccc(Br)cc3)o2)cc1	VACV Venus inh inconclusive, Vaccinia mCherry 11.2µM
c1ccc2c(N3CCCC3)nc(-c3ccncc3)nc2c1	HCV inh inconclusive, VACV Venus inh inconclusive, FMDV inh 14.1µM (no result: Vaccinia mCherry)
CCOC(=O)c1c(C)nc2sc3c(=O)n(-c4ccc(C(C)=O)cc4)nnc3c2c1-c1ccc(OC)cc1	HCV inh 8.91µM
COc1cccc(C(C)(O)c2nc(-c3cccc(C(=O)O)c3)cs2)c1 (stereo unspecified)	none (no result: HCV inh)
O=C(c1ccccc1)N1CCN(c2ncnc3c2cnn3-c2ccccc2)CC1	HCV inh 10µM, VACV Venus inh inconclusive, FMDV inh inconclusive
CCC(CC)C(=O)Nc1ccc2nc(SCC(=O)N3CCc4ccccc43)sc2c1	FMDV inh inconclusive (no result: HCV inh)
Cc1cccc(NC(=O)c2nc[nH]c2C(=O)Nc2cc(Br)ccc2F)c1	HCMV inh -88, VACV Venus inh inconclusive (no result: HCV inh)
COC(=O)N1CCC[C@@]2(CCN(Cc3cc(C(F)(F)F)cc(C(F)(F)F)c3)C2)C1	none (no result: HCMV inh, HCV inh, VACV Venus inh, Vaccinia mCherry)
CCOc1ccc(NC(=O)OCCN2CCN(CCc3ccccc3)C(C)C2)cc1 (stereo unspecified)	HCMV inh inconclusive, HCV inh 11µM, Vaccinia mCherry inconclusive, FMDV inh inconclusive
Nc1nc(NCc2ccc(Cl)c(Cl)c2)c2[nH]cnc2n1	none (no result: HCMV inh, HCV inh, FMDV inh)
CCN(CC)S(=O)(=O)c1cc(NC(=O)Cn2ncc(Cl)c(Cl)c2=O)ccc1C	HCMV inh -79.1, HCV inh inconclusive, VACV Venus inh inconclusive, Vaccinia mCherry inconclusive
Cc1ccc(C)c(S(=O)(=O)N2CCC3(CC2)OCCN3S(=O)(=O)c2cccs2)c1	none
CC(C)CCNc1nc2c(c(=O)[nH]c(=O)n2C)n1CC(O)COC(C)C (stereo unspecified)	HCMV inh -66 (no result: Vaccinia mCherry)
Cc1ccc(C)c(NC(=O)CCC(=O)N/N=C/c2cccnc2)c1	none (no result: VACV Venus inh, Vaccinia mCherry)
O=C(Cn1ncc2c3ccccc3n(Cc3ccc(Cl)cc3)c2c1=O)NCCCN1CCCC1=O	none (no result: VACV Venus inh, Vaccinia mCherry)
O=C(CSc1ncc2c(n1)-c1ccc(Cl)cc1N(Cc1ccccc1)S2(=O)=O)Nc1ccc(F)c(F)c1	none (no result: HCV inh)
O=C(COC(=O)CSc1ccc(Cl)cc1)Nc1ccccc1	HCV inh 14.1µM (no result: VACV Venus inh, Vaccinia mCherry)
CCCCNc1c(-c2ccc(-c3ccc(C(C)=O)cc3)c(OC)c2)nc2cc(C)ccn12	HCMV inh -92.9, HCV inh inconclusive, VACV Venus inh inconclusive, Vaccinia mCherry inconclusive, FMDV inh inconclusive
CCc1nn(CC(=O)NCCCN(Cc2ccccc2)C(C)C)c(=O)c2cc3sccc3n12	HCMV inh -63, HCV inh inconclusive
CCN(CC)CCN(C(=O)c1ccc2c(c1)CCCC2)c1nc2ccc(F)cc2s1	HCV inh inconclusive
O=[N+]([O-])c1ccc(Cl)c([N+](=O)[O-])c1	HCMV inh -74, HCV inh inconclusive, Vaccinia mCherry inconclusive, FMDV inh inconclusive
CC(C)c1ccc(CN(C(=O)C2COc3ccccc3O2)C2CCS(=O)(=O)C2)cc1 (stereo unspecified)	HCMV inh -94 (no result: VACV Venus inh, Vaccinia mCherry)
Cc1cc(C(=O)COC(=O)c2ccc(O)cc2O)c(C)n1-c1ccc(OC(F)F)cc1	HCMV inh -63, HCV inh 10µM, FMDV inh inconclusive
COc1ccc(CCNC(=O)c2cc(Nc3ccccc3)nc3ccccc23)cc1OC	none (no result: HCV inh)
Cc1cc(C(=O)COc2ccccc2Cl)c(C)n1-c1ccc2c(c1)OCO2	none
